# m5-HT2A agonist – agonists of mouse serotonin 5-HT2A receptor (HTR2A). CHO-K1 mHTR2A beta-arrestin complementation, luminescence; percent of 30 µM serotonin response. 360,000 tested, 0.66% active. activation, % at 7.6 µM;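 active = activation above a run cutoff, the mean activation of all tested compounds plus 3 SD, cut at about 14% in these data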;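 note: 0% = plate median of compound wells and 100% = 30 µM serotonin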
# B2AR ag – human beta-2 adrenergic receptor agonism by FAP; P07550; Am2.2-beta2AR cells, FAP receptor internalization, flow cytometry; response, % (no concentration beside the values); 340,000 tested, 0.43% active; AID 504454;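 active = response above a set limit, near 3 SD of response in nonfluorescent compounds, cut at about 42% in these data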
# ABHD5-PLIN5 inh – ABHD5-PLIN5 protein interaction inhibition. Q00G26+Q8WTS1. Split G. princeps luciferase complementation, luminescence, 4 h. inhibition, % at 4 µM. 360,000 tested, 0.78% active. AID 602281;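 active = inhibition above the mean inhibition across every tested compound plus 3 SD, cut at about 22% in these data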;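 note: 0% = DMSO only wells and the 100% control is not disclosed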
# Granule exo inh – blocks lytic granule exocytosis | TALL-104 LAMP-1 surface exposure, flow cytometry; cells stimulated with thapsigargin and PMA | 360,000 tested, 0.66% active | inhibition, % at 10 µM;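 active = inhibition above about 55%, limit read from the data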
# NTR1 agonist – agonists of human neurotensin receptor NTR1; P30989; NTR1-U2OS beta-arrestin-GFP spot imaging, agonist mode; activation, % at 20 µM; 330,000 tested, 0.17% active;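 active = activation at or above 40% of the spot to cytoplasm intensity ratio, with at least 20 cells analyzed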;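 note: 0% = DMSO without peptide and 100% = 100 nM NTR1 peptide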
# Target sequence (P30989 whole entry, looked up): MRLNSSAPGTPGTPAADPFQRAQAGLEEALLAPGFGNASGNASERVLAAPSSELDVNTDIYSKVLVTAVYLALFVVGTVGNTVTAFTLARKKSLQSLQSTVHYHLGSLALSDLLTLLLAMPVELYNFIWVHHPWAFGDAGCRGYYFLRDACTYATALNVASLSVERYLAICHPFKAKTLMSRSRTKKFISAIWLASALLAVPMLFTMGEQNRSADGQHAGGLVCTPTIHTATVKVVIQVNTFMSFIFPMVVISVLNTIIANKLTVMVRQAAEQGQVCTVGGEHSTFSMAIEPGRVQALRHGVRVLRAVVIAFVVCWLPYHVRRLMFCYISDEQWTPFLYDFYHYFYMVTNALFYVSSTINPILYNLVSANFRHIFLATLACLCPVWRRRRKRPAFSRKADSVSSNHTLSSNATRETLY
# Exocytosis CP01 – lytic granule exocytosis inhibition; TALL-104 cells, LAMP-1 externalization, flow cytometry; stimulated with PMA plus thapsigargin; shares compounds with Granule exo inh; 1,500 tested, 11% active; inhibition, % at 10 µM; AID 651954; in the data active = inhibition above about 60%;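 note: 0% = stimulated vehicle wells and 100% = unstimulated wells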
# Active calls of the source: *; nt = not tested or not shown. In the library only some 2.3% were active in any assay of this set; here they are far more common.
SMILES,m5-HT2A agonist,B2AR ag,ABHD5-PLIN5 inh,Granule exo inh,NTR1 agonist,Exocytosis CP01
O=C(NC(=S)Nc1nc2c(s1)CCCC2)c1ccc(C(=O)c2ccccc2)cc1,-5.0,-0.5,6.5,4.0,4.6,nt
COC(=O)CN1C(=O)COc2ccc(S(=O)(=O)N3CCCCC3)cc21,3.3,nt,-2.7,-10.8,nt,nt
COc1ccc(N2C[C@H](C)[C@@H](CC(=O)Nc3ccc(Br)cc3)C2=O)cc1,3.3,nt,-4.5,-3.5,nt,nt
CCc1nn(CC(=O)N2CCC(C)CC2)c(=O)c2cccn12,-2.8,0.0,0.7,-5.8,-0.5,nt
O=S(=O)(c1ccccc1)c1ccc(N2CCCCCC2)cc1,1.0,-0.2,2.4,53.1,0.6,nt
CCC1(C)CC(CCNS(=O)(=O)c2ccc(C)cc2)(c2ccc(C)cc2)CCO1 (configuration not stated),-7.0,6.6,8.7,57.1*,2.6,-12.1
CCCCN(C(=O)COc1ccc(F)cc1)c1c(N)n(CC(C)C)c(=O)[nH]c1=O,4.8,nt,4.7,3.5,nt,nt
Cc1cccn2c(=O)c3cc(C(=O)NC4CCCC4)c(=N)n(CC4CCCO4)c3nc12 (configuration not stated),-1.3,-44.9,3.2,10.8,10.3,nt
COc1cc2nc(Nc3ccc(F)cc3)nc(N)c2cc1OC,-1.4,4.8,-1.6,64.6*,0.3,-11.5
O=C(Nc1nc2ccccc2n1CCN1CCOCC1)c1ccc(COc2ccccc2Br)o1,-10.0,-1.4,0.8,70.2*,4.3,80.5*
CC(C)C[C@H](NC(=O)c1nc[nH]c1C(=O)N1CCc2ccccc2C1)C(=O)OCc1ccccc1,0.7,-0.7,-3.9,11.7,16.4,nt
CCCN1CCC(NCc2cn(C)nc2-c2ccc(Oc3ccccc3)cc2)CC1,-12.5,14.8,9.8,76.6*,0.6,17.0
CCn1c(=S)[nH]c2scc(-c3cccs3)c2c1=O,-3.7,10.5,-10.5,1.8,nt,nt
CCCCCCCN1CCC(=O)N([C@H](CO)CC(C)C)CC1,-7.0,2.1,-5.1,81.3*,-6.8,-13.3
COc1ccc(CN2CCN(CCCCOc3ccc(Cl)cc3)CC2)c(OC)c1OC,-6.4,1.6,5.2,76.1*,-0.7,-10.0
COc1ccc(C(=O)C2CCCN(C(=O)c3cccnc3OC)C2)cc1F (configuration not stated),-1.2,0.1,4.3,76.7*,-2.1,-14.9
Cc1ccc(S(=O)(=O)N2[C@@H](c3ccc(F)cc3)C(C(=O)O)=CC[C@H]2c2cccs2)cc1,-3.1,3.8,-3.5,-0.7,0.4,nt
CCOC(=O)c1cc(C(=O)c2cccs2)n2ccc(C(C)=O)cc12,0.0,-10.9,0.7,97.0*,5.5,-2.3
O=C(CN1CCN(c2ccccn2)CC1)Nc1ccccc1,9.8,1.0,13.0,13.2,0.5,nt
CN1CCN(c2nc3c(c(=O)[nH]c(=O)n3C)n2CCCSc2ncccn2)CC1,0.7,-18.1,5.9,3.7,-1.1,nt
CCN1C(=O)[C@H]2[C@@H](c3ccc(-c4ccccc4)cc3)N[C@@](CC(C)C)(C(=O)OC)[C@H]2C1=O,-1.3,-1.6,-0.1,-4.2,2.7,nt
O=S(=O)(c1ccccc1)c1nnn2c1nc(NC1CCN(Cc3ccccc3)CC1)c1cc(Cl)ccc12,-9.6,34.4,4.0,63.8*,5.0,69.2*
CCCOc1ccc(C(=O)CCN2CCN(C(=O)OCC)CC2)cc1,1.5,-1.0,7.3,60.5*,nt,-13.5
COCCN(C(=O)COc1ccccc1C#N)c1c(N)n(Cc2ccccc2)c(=O)[nH]c1=O,-4.9,7.5,-0.3,-3.9,1.5,nt
O=C(CCCc1ccccc1)Nc1ccnn1C1CCN(Cc2ccccc2)CC1,-7.8,2.1,8.5,63.9*,-0.5,-4.7
SMILES,m5-HT2A agonist,B2AR ag,ABHD5-PLIN5 inh,Granule exo inh,NTR1 agonist,Exocytosis CP01
COc1ccc(-c2cc(C(=O)N(C)CC(=O)Nc3cccc(F)c3)c3ccccc3n2)cc1,1.2,19.8,-5.8,-7.6,6.7,nt
S=C(NCc1ccco1)N1CCN(c2ccccc2Cl)CC1,-5.4,1.2,-5.6,18.0,0.3,nt
CCN(CC)CCn1c(=N)n(CC(=O)c2ccc(Br)s2)c2ccccc21,-9.3,22.9,10.4,79.4*,1.8,-0.3
COc1ccc(C(=O)CCN2CCN(c3ccc(OC)cc3)CC2)cc1,-5.5,5.9,-6.4,101.2*,-0.5,-3.9
Cc1ccc(Oc2ncccc2/C=N/OCc2ccc(Cl)c(Cl)c2)cc1,-2.8,2.3,-5.7,-0.7,1.3,nt
O=C(CSc1ccc(C(F)(F)F)cn1)Nc1ccccc1,0.1,-2.4,0.4,1.7,0.5,nt
CCCCCCn1cc(CN2CC(N3CCSCC3)CS2(=O)=O)nn1 (configuration not stated),0.2,nt,-1.2,4.6,nt,nt
COc1ccc(NC(=O)CC2Nc3cccc4cccc(c34)NC2=O)cc1 (configuration not stated),2.8,4.5,5.0,60.8*,0.4,-12.9
Fc1ccc(NC(=S)N2CCN(c3cccc(C(F)(F)F)c3)CC2)cc1,14.2,-9.3,-6.2,-1.2,0.7,nt
O=C(COC(=O)CC1CC2CCC1C2)NCc1ccc(Cl)cc1 (configuration not stated),-1.3,-3.0,-2.9,63.2*,-1.2,-4.9
COc1ccc(-c2cc(-c3ccccc3)c(C#N)c(S(C)=O)n2)cc1 (configuration not stated),-4.6,44.1*,0.4,64.4*,9.2,-3.7
CCCCc1ccc(NC(=S)N2CCC(O)CC2)cc1,3.2,1.8,-1.7,0.4,-1.0,nt
NC(CCc1ccccc1)c1csc(NC(=O)Nc2cccc(Cl)c2)n1 (configuration not stated),-0.8,nt,-11.7,57.2*,nt,10.0
Cc1ccc(Nc2nc(NCCO)c3ccccc3n2)cc1C,-2.0,-11.8,9.3,58.3*,1.5,-2.1
Cn1nc(C(F)(F)F)c2cc(C(=O)Nc3ccc(C(F)(F)F)cc3)sc21,-2.9,11.7,1.4,85.5*,13.3,2.5
O=C(O)CSc1cc(NS(=O)(=O)c2cccc([N+](=O)[O-])c2)c2ccccc2c1O,-6.5,7.0,-7.5,75.1*,nt,-0.9
OCCCNc1cc(-c2ccccc2)nc2cc(-c3ccc(F)cc3)nn12,1.3,1.0,-2.1,9.0,6.0,nt
O=C1C(=O)N(C/C=C/c2ccccc2)c2ccccc21,-2.6,15.4,7.5,61.7*,4.9,-1.5
Cn1nc(C(=O)Nc2cccc(C(=O)NC3CC3)c2)c2ccccc2c1=O,-0.5,0.3,-2.2,-3.2,-0.5,nt
CCC1CCCCN1C(=O)c1cc(COc2ccc3ncccc3c2)on1 (configuration not stated),6.0,-3.3,3.0,4.3,0.4,nt
O=[N+]([O-])c1ccc(Nc2nc(N/N=C/c3cccc(F)c3)nc(N3CCCC3)n2)cc1,-3.5,8.3,-2.2,2.3,6.6,nt

# Assay outcomes from PubChem.
